These results are taken from PubChem BioAssay (NCI).

Some test systems named below: SR leukemia; OVCAR-8 ovarian; OVCAR-5 ovarian; OVCAR-4 ovarian; SK-OV-3 ovarian; IGROV1 ovarian; OVCAR-3 ovarian; HS 578T breast; NCI/ADR-RES ovarian; T-47D breast; BT-549 breast; MDA-MB-435 melanoma; SW-620 colon; MCF7 breast; HCT-116 colon; HCC-2998 colon; KM12 colon.
Test in all cases: NCI-60 one-dose screen, 48 h (100 = growth as untreated, 0 = no growth, -100 = all killed)
Conditions in all cases: 10 µM unless noted

Compounds without any hit were thinned out: in the full panel of roughly 83,000, 20% have a hit.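 Compound tested at a single concentration for 48 hours in 96-well plates; a percent growth value below 10 was scored as active.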 A number with no mark means an inactive call. Calls of active or inactive are those of the source.

On to `CC(C)c1nc2ccccc2n1CC(=O)N/N=C/c1cccc(O)c1`, for which the growth was 89.7% in the experiment on SR leukemia; 92.6% with OVCAR-8 ovarian; 108% in the experiment with OVCAR-5 ovarian; 104% in the experiment on OVCAR-4 ovarian; 93.2% in the experiment on SK-OV-3 ovarian; 118% with IGROV1 ovarian. In addition, the growth in the experiment with OVCAR-3 ovarian is 109%; with HS 578T breast, 98.3%; in the experiment with NCI/ADR-RES ovarian, 109%; in the experiment with T-47D breast it was 103%; in the experiment on BT-549 breast, 99.7%; with MDA-MB-435 melanoma, 99.8%. Also, the growth in the experiment on SW-620 colon is 93.6%; in the experiment with MCF7 breast, 105%; in the experiment on HCT-116 colon it was 87%; with HCC-2998 colon, 104%; in the experiment with KM12 colon it was 103%.

For `CCCCc1nc(Cl)c(C2CC(c3ccc(S(N)(=O)=O)cc3)=NN2c2ccc(C#N)cc2)[nH]1` (configuration not stated), the growth was 80.5% in the experiment on SR leukemia; 83.2% with OVCAR-8 ovarian; 88.5% with OVCAR-5 ovarian; 98.2% with OVCAR-4 ovarian; 96.4% in the experiment on SK-OV-3 ovarian; 93% in the experiment on IGROV1 ovarian. Further, the growth in the experiment on OVCAR-3 ovarian was 92.5%; in the experiment on HS 578T breast, 79.4%; in the experiment with NCI/ADR-RES ovarian it was 107%; with T-47D breast, 68.7%; in the experiment with BT-549 breast, 80.6%; in the experiment with MDA-MB-435 melanoma, 93.9%. In addition, the growth with SW-620 colon was 91.8%; in the experiment on MCF7 breast, 76.1%; in the experiment with HCT-116 colon it was 85.8%; in the experiment on HCC-2998 colon, 109%; in the experiment on KM12 colon, 99.8%.

Consider `CS(=O)(=O)c1ccc(C(=O)Nc2ccc(Cl)c(-c3ccccn3)c2)c(Cl)c1`, for which the growth with SR leukemia was 9.7% (active); in the experiment on OVCAR-8 ovarian it was 23.3%; in the experiment on OVCAR-5 ovarian, 33.6%; with OVCAR-4 ovarian, 26.8%; with SK-OV-3 ovarian it was 19.2%; in the experiment on IGROV1 ovarian, 25.2%. In addition, the growth is -11.1% (active) in the experiment with OVCAR-3 ovarian; 51.1% in the experiment with HS 578T breast; 11.1% in the experiment with NCI/ADR-RES ovarian; 16.6% in the experiment with T-47D breast; 11.8% in the experiment on BT-549 breast; 14.1% in the experiment with MDA-MB-435 melanoma. The growth with SW-620 colon was 20.8%; in the experiment on MCF7 breast it was 20.4%; with HCT-116 colon, 11.7%; with HCC-2998 colon it was 5.78% (active); with KM12 colon it was 13.7%.

Consider `c1csc(-c2cnc3nonc3n2)c1`, for which the growth is 39.3% in the experiment with SR leukemia; 79.2% in the experiment on OVCAR-8 ovarian; 107% in the experiment on OVCAR-5 ovarian; 89.5% in the experiment on OVCAR-4 ovarian; 92.7% in the experiment with SK-OV-3 ovarian; 76.9% in the experiment on IGROV1 ovarian. Besides, the growth was 84.2% in the experiment on OVCAR-3 ovarian; 92.5% in the experiment with HS 578T breast; 95% in the experiment on NCI/ADR-RES ovarian; 45.9% in the experiment with T-47D breast; 87.3% with BT-549 breast; 98.6% in the experiment with MDA-MB-435 melanoma. Moreover, the growth was 99.7% with SW-620 colon; 61.3% in the experiment with MCF7 breast; 66.6% in the experiment with HCT-116 colon; 112% with HCC-2998 colon; 91.5% in the experiment with KM12 colon.

For `Clc1ccc(-c2cnc3nonc3n2)s1`, the growth with SR leukemia was 38.4%; in the experiment with OVCAR-8 ovarian, 67.3%; in the experiment with OVCAR-5 ovarian, 91.5%; with OVCAR-4 ovarian it was 89.9%; in the experiment on SK-OV-3 ovarian, 98.1%; in the experiment with IGROV1 ovarian, 71.3%. The growth in the experiment with OVCAR-3 ovarian was 23.1%; in the experiment on HS 578T breast, 90.3%; in the experiment with NCI/ADR-RES ovarian it was 98.5%; in the experiment on BT-549 breast, 93.8%; in the experiment with MDA-MB-435 melanoma, -10.6% (active); with SW-620 colon, 82.6%. In addition, the growth in the experiment with MCF7 breast is 38.7%; in the experiment with HCT-116 colon it was 67%; with HCC-2998 colon, 109%; with KM12 colon, 77.1%.

For the compound `Clc1cc(Cl)cc(-c2cnc3nonc3n2)c1`, the growth in the experiment on SR leukemia is 93.2%; with OVCAR-8 ovarian, 94.2%; in the experiment with OVCAR-5 ovarian, 93.7%; with OVCAR-4 ovarian, 85.5%; in the experiment with SK-OV-3 ovarian, 96.4%; with IGROV1 ovarian, 94.9%. Also, the growth was 36% with OVCAR-3 ovarian; 102% in the experiment with HS 578T breast; 98.9% in the experiment on NCI/ADR-RES ovarian; 59.8% in the experiment with T-47D breast; 95.6% in the experiment with BT-549 breast; 63.9% in the experiment with SW-620 colon. Moreover, the growth in the experiment with HCT-116 colon was 72.9%; with HCC-2998 colon, 97.5%; with KM12 colon it was 90%.

Regarding `c1cc(C2CCCCC2)ccc1-c1cnc2nonc2n1`, the growth with SR leukemia was 4.98% (active); in the experiment on OVCAR-8 ovarian, 8.93% (active); with OVCAR-5 ovarian it was 25.7%; with OVCAR-4 ovarian, 43.9%; in the experiment on SK-OV-3 ovarian, 33.5%; in the experiment with IGROV1 ovarian, 34.8%. In addition, the growth in the experiment with OVCAR-3 ovarian was 1.51% (active); in the experiment with HS 578T breast it was 58.1%; with NCI/ADR-RES ovarian it was -3.11% (active); with T-47D breast it was 20.7%; in the experiment on BT-549 breast it was 9.82% (active); in the experiment with SW-620 colon, 22%. Besides, the growth in the experiment with HCT-116 colon was 4.27% (active); with HCC-2998 colon it was 8.72% (active); with KM12 colon it was 14.2%.

On to `CCOC(=O)CCN(CCC(=O)OCC)c1ccccc1`, for which the growth in the experiment on SR leukemia was 104%; with OVCAR-8 ovarian, 94.5%; in the experiment with OVCAR-5 ovarian, 92.2%; in the experiment with OVCAR-4 ovarian it was 113%; with SK-OV-3 ovarian, 87.1%; in the experiment on IGROV1 ovarian, 87.4%. For the same compound, the growth in the experiment with OVCAR-3 ovarian was 85.2%; in the experiment on HS 578T breast it was 106%; in the experiment with NCI/ADR-RES ovarian it was 105%; in the experiment on T-47D breast, 95.7%; with BT-549 breast it was 97.9%; with MDA-MB-435 melanoma, 124%. Moreover, the growth was 103% in the experiment on SW-620 colon, 95.4% with HCT-116 colon, 119% with HCC-2998 colon and 93.5% with KM12 colon.

Take `O=C(O/C(=C/c1ccccc1)C(F)(F)F)c1ccccc1`: the growth was 69.6% in the experiment with SR leukemia; 101% in the experiment with OVCAR-8 ovarian; 101% with OVCAR-5 ovarian; 103% in the experiment on OVCAR-4 ovarian; 111% with SK-OV-3 ovarian; 120% in the experiment with IGROV1 ovarian. The growth with OVCAR-3 ovarian was 103%; in the experiment on HS 578T breast, 116%; in the experiment on NCI/ADR-RES ovarian it was 103%; with T-47D breast, 101%; in the experiment with BT-549 breast, 105%; in the experiment with MDA-MB-435 melanoma, 107%. For the same compound, the growth is 113% in the experiment with SW-620 colon, 105% in the experiment on HCT-116 colon, 102% with HCC-2998 colon and 99.4% with KM12 colon.

For `C=CCOC(=O)C1=C(C)NC2=C(C(=O)CC(C)(C)C2)C1c1ccc(OC)cc1` (configuration not stated), the growth was 98.8% with SR leukemia; 93% with OVCAR-8 ovarian; 107% in the experiment with OVCAR-5 ovarian; 110% in the experiment with OVCAR-4 ovarian; 82.1% in the experiment with SK-OV-3 ovarian; 105% in the experiment with IGROV1 ovarian. The growth in the experiment with OVCAR-3 ovarian is 107%; in the experiment with NCI/ADR-RES ovarian, 103%; in the experiment on T-47D breast, 99%; in the experiment with BT-549 breast, 94.1%; in the experiment on MDA-MB-435 melanoma, 105%; in the experiment with SW-620 colon, 98.9%. Besides, the growth with MCF7 breast was 97.4%; in the experiment with HCT-116 colon, 88.8%; in the experiment with HCC-2998 colon, 116%; with KM12 colon, 94.8%.
